The panel holds about 83,000 compounds, 20% with a hit somewhere; the sample as a whole holds those more often.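 Activity criterion: percent growth below 10, measured after cells in 96-well plates were exposed to a single compound concentration for 48 hours.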 A number with no mark means an inactive call. Calls of active or inactive are those of the source.
Columns and labels:
Assay in all cases: NCI-60 one-dose screen, 48 h (100 = growth as untreated, 0 = no growth, -100 = all killed)
HCT-15 colon = settings: 10 µM unless noted
HT29 colon = settings: 10 µM unless noted
SNB-75 CNS = settings: 10 µM unless noted
SNB-19 CNS = settings: 10 µM unless noted
PC-3 prostate = settings: 10 µM unless noted
SK-MEL-5 melanoma = settings: 10 µM unless noted
UACC-62 melanoma = settings: 10 µM unless noted
LOX IMVI melanoma = settings: 10 µM unless noted
SK-MEL-28 melanoma = settings: 10 µM unless noted
SK-MEL-2 melanoma = settings: 10 µM unless noted
EKVX NSCLC = settings: 10 µM unless noted
SN12C renal = settings: 10 µM unless noted
UO-31 renal = settings: 10 µM unless noted
TK-10 renal = settings: 10 µM unless noted
ACHN renal = settings: 10 µM unless noted
A498 renal = settings: 10 µM unless noted
CCRF-CEM leukemia = settings: 10 µM unless noted
MOLT-4 leukemia = settings: 10 µM unless noted
U251 CNS = settings: 10 µM unless noted
CAKI-1 renal = settings: 10 µM

Compound | growth (HCT-15 colon) | growth (HT29 colon) | growth (SNB-75 CNS) | growth (SNB-19 CNS) | growth (PC-3 prostate) | growth (SK-MEL-5 melanoma) | growth (UACC-62 melanoma) | growth (LOX IMVI melanoma) | growth (SK-MEL-28 melanoma) | growth (SK-MEL-2 melanoma) | growth (EKVX NSCLC) | growth (SN12C renal) | growth (UO-31 renal) | growth (TK-10 renal) | growth (ACHN renal) | growth (A498 renal) | growth (CCRF-CEM leukemia) | growth (MOLT-4 leukemia) | growth (U251 CNS) | growth (CAKI-1 renal)
COc1ccc(-c2cc3ccc(N(C)C)cc3nc2N)c(F)c1 | 31% | 7.61% (active) | 55% | 49.8% | 28.2% | -62.7% (active) | 48.2% | 23.9% | 38.4% | 47.9% | 32.2% | 54% | 39.3% | 49.1% | 56.8% | 47.1% | 39.7% | 26.3% |  | 
C[C@]12CC[C@@H]3c4ccc(O)c(N)c4CC[C@H]3[C@@H]1CC[C@@H]2O | 101% | 103% | 94.3% | 109% | 97.6% | 99.5% | 97.1% | 96.7% | 118% | 102% | 78.5% | 105% | 109% | 135% |  |  | 75.9% | 80.8% |  | 
Cc1cccc(NC(=O)CCc2ccc(N3C(N)=NC(N)=NC3(C)C)cc2)c1 | 103% | 17.1% | 60.2% | 37% | 10.5% | 26.9% | 24.6% | 18.7% | 69.9% | 59.9% | 55.6% | 30.3% | 115% | 82.5% | 101% | 95.2% | 31.1% | 50.5% |  | 
C=C1C(=O)O[C@H]2[C@H]1CC/C(COC(=O)OC/C1=C/CC[C@@]3(C)O[C@H]3[C@H]3OC(=O)[C@@H](CN(C)C)[C@@H]3CC1)=C\CC[C@@]1(C)O[C@@H]21 | 1.8% (active) | -8% (active) | 91% | 80.3% | 72.7% | 46.9% | -28.1% (active) | -72.3% (active) | -18.3% (active) | 27.4% | 48.8% | 10.7% | -16.2% (active) | -42.7% (active) |  | 58.5% | -13.3% (active) | -30.9% (active) |  | 
COc1cc(Nc2ncccc2C(=O)Nc2nc3ccc(F)cc3s2)cc(OC)c1OC | 76.2% | 79.1% | 73.5% | 89% | 39.2% | 63.9% |  | 57.3% | 84% | 75.3% | 22% | 63.2% |  | 114% | 79.9% |  |  | 74.5% | 58.5% | 18.4%
Oc1ccc(Cl)cc1Sc1cc(Cl)ccc1O | 92.9% | 102% | 63.4% | 95.1% | 89.6% | -14.2% (active) | 58.8% | 88.1% | 52.5% | 94.1% | 103% | 86.3% | 74.6% | 104% | 90.1% |  | 96.7% | 80.9% |  | 
CCn1c(SCC(=O)c2ccc(Br)cc2)nnc1-c1cc2c([nH]c3ccccc32)c(-c2cccc(O)c2)n1 | 56.2% | 91.6% | 60.9% | 98.9% | 68.6% | 52.7% | 89.6% | 48.2% | 73.7% | 69.9% | 67.2% | 96.5% | 70.4% |  |  | 73.5% |  |  |  | 83.7%
O=C(NCCNc1nccc(-c2c(-c3cccc(O)c3)nc3sccn23)n1)Nc1cc(C(F)(F)F)cc(C(F)(F)F)c1 | 79.2% | 63.1% |  | 90.8% | 51.2% | 59.7% | 54.4% | 60.6% | 68.8% | 110% | 52.2% | 82.8% | 73.1% |  | 65.9% | 86% | 39.1% | 60.2% | 77% | 72.3%
Nn1c(SCC(=O)Nc2cc(Cl)c(Cl)cc2Cl)nnc1-c1cc(F)c(Cl)cc1Cl | 150% | 110% |  | 102% | 97.8% | 78.4% | 146% | 129% | 135% | 87.3% | 66.5% | 151% | 65.2% | 123% | 210% | 115% | 125% | 84.8% | 114% | 

From PubChem BioAssay (NCI)
